Compound activity from PubChem BioAssay.
This is a sample that favours compounds with a hit; in the whole collection about 6% have one here.
D1 ag – agonists of human D1 dopamine receptor. activation, % at 2 µM. HEK293 T-REx D1 cells, calcium flux, agonist mode. P21728. 360,000 compounds, 1% hits; in the data active = activation above about 30%; also: 0% is about no effect
Target sequence (P21728 whole entry, looked up): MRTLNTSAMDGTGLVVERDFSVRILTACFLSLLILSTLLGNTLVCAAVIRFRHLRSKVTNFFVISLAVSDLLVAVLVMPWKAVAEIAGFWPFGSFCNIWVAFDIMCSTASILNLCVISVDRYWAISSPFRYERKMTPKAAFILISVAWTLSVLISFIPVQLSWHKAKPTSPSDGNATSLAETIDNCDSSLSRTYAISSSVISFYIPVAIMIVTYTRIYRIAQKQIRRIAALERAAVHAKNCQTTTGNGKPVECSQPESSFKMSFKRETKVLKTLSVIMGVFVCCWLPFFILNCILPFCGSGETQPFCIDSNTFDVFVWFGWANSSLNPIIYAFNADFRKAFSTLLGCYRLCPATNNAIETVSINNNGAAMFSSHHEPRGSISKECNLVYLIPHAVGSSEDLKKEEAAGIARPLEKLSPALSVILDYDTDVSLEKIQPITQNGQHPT
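Agonism was scored from calcium flux recorded over 180 s (1 read/s) after pintool compound addition, following a 10-cycle baseline. Cells were inducible force-coupled HEK293 TREx D1, plated overnight at 30 C and loaded with no-wash calcium dye.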
D3 antag – D3 dopamine receptor (human) antagonism. 360,000 compounds, 2.5% hits. D3R cells, DiscoveRx beta-arrestin luminescence, antagonist mode; stronger effect = lower value. AID 652054. max response, negative = inhibition, %. P35462; in the data active = max response below about -50%; inconclusive = no clear call, values can overlap the other calls; also: % is scaled to controls: 0 for no effect and ±100 for the full control effect
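Cells expressing the human receptor were seeded at 1500 cells/well, incubated overnight at 37 degrees C in 5% CO2, then exposed to library compounds with dopamine controls for 90 minutes at 37 degrees C before luminescent detection.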
D1 PAM – enhances dopamine response at the human D1 receptor. P21728. HEK293 TREx D1 cells, calcium flux, dopamine EC20 potentiation. potentiation, % at 10 µM. 360,000 compounds, 0.036% hits. AID 504651; in the data active = potentiation above about 30%; also: 0% is about no effect
D3 ag – agonists of human D3 dopamine receptor | 410,000 compounds, 0.58% hits | AID 652048 | max activation, % | D3R DiscoveRx beta-arrestin cells, luminescence, 90 min | P35462; in the data active = max activation above about 30%; also: 0% is about no effect
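Cells at 1500/well, incubated overnight, then treated with pinned compounds (dopamine as control) for 90 min at 37 degrees C. DiscoveRx reagent added for 30 - 60 minutes at room temperature; luminescence read.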
D1 antag – human D1 dopamine receptor antagonism | HEK293 TREx D1 cells, calcium flux, dopamine EC80; stronger effect = lower value | activity change, negative = inhibition, % at 10 µM | 360,000 compounds, 3.2% hits | AID 504652; in the data active = activity change below about -30%; also: % is scaled to controls: 0 for no effect and ±100 for the full control effect
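HEK293 T-REx cells expressing inducible, force-coupled D1 receptor; no-wash Ca dye, 30–90 min RT. Cmpd → 180 s read at 1 Hz → EC80 DA → 180 s read.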
* = called active by the depositor.

O=C(O)c1ccc(-n2c(-c3cc(C4CC4)[nH]n3)n[nH]c2=S)cc1 was read as D1 ag 2.2, D3 antag inconclusive, D1 PAM -2.9, D3 ag -20.9 and D1 antag 2.1.
`O=C(Nc1ccc(CN2CCS(=O)(=O)CC2)cc1)c1ccc(C(F)(F)F)cc1` gave D1 ag 14.1, D3 antag 17.3, D1 PAM -12.8, D3 ag 22.9 and D1 antag -46.3*.
Screening Cc1ccnc(SCc2ccc([N+](=O)[O-])cc2)n1 returned D1 ag 0.1, D3 antag -57.4*, D1 PAM 1.6, D3 ag -4.5 and D1 antag -11.0.
COCCNC(=O)c1c(NC(=O)c2cc(=O)c3cc(C)cc(C)c3o2)sc2c1CCCC2 was read as D1 ag 1.8, D1 PAM -0.5, D3 ag 9.9 and D1 antag 8.1.
Screening CN(C(=O)CSc1cn(CC(=O)N2CCCCC2)c2ccccc12)c1ccccc1 returned D1 ag 0.9, D1 PAM -0.2, D3 ag 8.9 and D1 antag 1.3.
CCNc1ccc(Br)cc(C(=O)/C=C/c2ccc(Cl)cc2Cl)c1=O was read as D1 ag 4.2, D3 antag -77.5*, D1 PAM 1.4, D3 ag -4.1 and D1 antag -2.1.
`Clc1ncnc2scc(-c3ccc(Br)cc3)c12` gave D1 ag 3.3, D3 antag -54.1*, D1 PAM -2.8, D3 ag -12.1 and D1 antag -22.2.
Cc1ccc(Cl)cc1NC(=O)Nc1cn(CC(C)C)c(=O)c2ccccc12 was read as D1 ag 4.3, D1 PAM -0.8, D3 ag 4.1 and D1 antag 6.7.
For Cc1nn(C(=O)c2cccc([N+](=O)[O-])c2C)c(C)c1S(=O)(=O)N1CCOCC1 the results were D1 ag 4.0, D1 PAM -1.9, D3 ag 0.1 and D1 antag -1.3.
`COc1cccc(NC(=O)CCC(=O)Nc2cccc(OC)c2)c1` gave D1 ag 4.9, D3 antag -3.9, D1 PAM -0.8, D3 ag 0.9 and D1 antag -31.5*.
Cc1ccc(C(=O)N2CCN(c3cccc(Cl)c3)CC2)cc1-n1c(C)nc2cccnc21 was read as D1 ag 5.1, D1 PAM -3.3, D3 ag 6.2 and D1 antag -22.2.
`CCC(O)C1CCN(Cc2cn(Cc3ccccc3)nc2-c2cc3ccccc3o2)CC1` (configuration not stated) gave D1 ag 63.8*, D3 antag -22.4, D1 PAM -4.4, D3 ag 1.9 and D1 antag -15.4.
Screening CCN(CC)S(=O)(=O)c1ccc2c(c1)nc(CN(C)C(=O)Nc1ccc(F)cc1)n2C returned D1 ag -0.1, D1 PAM -0.6, D3 ag -26.9 and D1 antag 7.8.
For CN[C@@H]1[C@@H](O)[C@@H](O[C@@H]2[C@@H](O)[C@H](OC3OC(CN)=CCC3N)[C@@H](N)C[C@H]2N)OC[C@]1(C)O (some centres not stated) the results were D3 ag -6.9.
Screening CCc1ccc(-c2cc(C(=O)Nc3ccc(S(=O)(=O)NC(C)=O)cc3)c3ccccc3n2)cc1 returned D1 ag 12.0, D3 antag -93.5*, D1 PAM -3.0, D3 ag -12.6 and D1 antag -5.8.
Screening Cc1[nH]c2ccc(Br)cc2c1CCNC(=O)c1cc2ccccc2oc1=O returned D1 ag 0.0, D1 PAM -3.3, D3 ag 3.4 and D1 antag -2.0.
Screening CC(C)n1cnnc1SCC(=O)Nc1ccc(N2CCCCC2)cc1 returned D1 ag 0.0, D3 antag 4.1, D1 PAM -11.8, D3 ag 1.8 and D1 antag -15.3.
For O=C(O)CCn1c2c(c3ccccc31)C[C@H](NS(=O)(=O)c1ccc(F)cc1)CC2 the results were D3 ag -9.1.
Screening COC(=O)C(/C=N/OCc1ccc([N+](=O)[O-])cc1)NC(=O)c1cccc(Cl)c1 (configuration not stated) returned D1 ag 40.7*, D3 antag -8.8, D1 PAM -10.2, D3 ag -11.0 and D1 antag -5.4.
For Fc1ccc(C(CCCn2nnc(-c3cccnc3)n2)c2ccc(F)cc2)cc1 the results were D1 ag 17.0, D3 antag 27.7, D1 PAM -6.5, D3 ag 3.3 and D1 antag -30.1*.
Screening CCC(=O)N1CCCc2cc(S(=O)(=O)N3CCC(C(=O)NCc4ccc(F)cc4)CC3)ccc21 returned D1 ag 0.3, D1 PAM -2.4, D3 ag -18.9 and D1 antag 0.6.
For Cc1sc2ncnc(OCC(=O)NCc3cccs3)c2c1C the results were D1 ag -1.1, D3 antag -82.8*, D1 PAM -1.9, D3 ag 7.0 and D1 antag -4.7.
For S=c1[nH]nc(-c2cccnc2)n1/N=C/c1ccco1 the results were D1 ag 1.2, D3 antag -50.5*, D1 PAM -0.3, D3 ag -12.1 and D1 antag 1.0.
Cc1ccsc1/C=C1/C(=O)NN(c2ccccc2)C1=O was read as D1 ag 0.9, D3 antag inconclusive, D1 PAM -3.5, D3 ag -8.1 and D1 antag 30.7.
`CCc1ccc(NC(=O)C(C)OC(=O)c2cc(=O)[nH]c3ccc(S(=O)(=O)Nc4ccc(F)cc4)cc23)cc1` (configuration not stated) gave D1 ag 3.2, D3 antag -22.1, D1 PAM -12.3, D3 ag -4.6 and D1 antag -36.9*.
Screening CS(=O)(=O)c1ncc(Cl)c(C(=O)Nc2ccc3ccccc3c2)n1 returned D1 ag 3.4, D3 antag -117.1*, D1 PAM -9.8, D3 ag -29.6 and D1 antag -33.1*.
Cc1cccc(OCC(=O)N/N=C\c2cn(C)c3ccccc23)c1 was read as D1 ag 21.9, D3 antag 1.5, D1 PAM -1.1, D3 ag 10.7 and D1 antag -34.1*.
`Cc1ccccc1NC(=O)c1c(C)oc2ccc(O)c(CN3CCCC3)c12` gave D1 ag -1.8, D1 PAM 1.4, D3 ag 6.5 and D1 antag 1.6.
`COc1ccc(NC(=O)C2=C(C)C(=O)OC23CCN(C(C)C)CC3)cc1Cl` gave D1 ag 5.1, D1 PAM -5.1, D3 ag 0.0 and D1 antag -18.3.
CCOC(=O)CN(C(=O)CSc1nnc(C)n1-c1ccccc1)c1cccc([N+](=O)[O-])c1 was read as D1 ag 0.8, D3 antag 10.3, D1 PAM -2.6, D3 ag 1.8 and D1 antag -4.6.
`O=C(CCn1cncn1)N1CCCC(N2CCN(c3cccc(C(F)(F)F)c3)CC2)C1` (configuration not stated) gave D1 ag 0.2, D3 antag 2.4, D1 PAM -4.3, D3 ag 6.6 and D1 antag -44.5*.
`COc1cccc(Cc2nc3ccccc3nc2SCC(=O)Nc2ccccc2F)c1` gave D1 ag 8.7, D1 PAM -2.1, D3 ag 2.8 and D1 antag 5.8.
For O=C(NNC(=O)C(c1ccccc1)c1ccccc1)c1ccccn1 the results were D1 ag 3.6, D3 antag -86.0*, D1 PAM -1.4, D3 ag -24.2 and D1 antag 11.9.
`c1csc(Cc2nn3c(-c4n[nH]c5c4CCC5)nnc3s2)c1` gave D1 ag 0.3, D3 antag -61.5*, D1 PAM 0.3, D3 ag 0.3 and D1 antag -1.5.
